The results in this text go back to PubChem BioAssay.

A number with no mark means an inactive call.

The nature of this assay: growth effects on S. cerevisiae YJM789 – YJM789 clinical isolate, OD600, 24 h, basal, primary screen (AID 1089).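 Note: growth of clinical yeast isolate S. cerevisiae YJM 789 seeded 1000 cells per well; test concentration not given here.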 The conditions noted are these: higher = more signal, called active from +8 up or from −8 down.
`Cc1ccc(S[C@]2(C(=O)O)CC(=O)N(Cc3cc(C(F)(F)F)cc(C(F)(F)F)c3)[C@@H]2c2ccc(CO)cc2)cc1`: the z-score was 0.952.
With `CCOC(=O)[C@H]1[C@@H]2C(=O)N3CCC[C@H]3[C@H](O[Si](C(C)C)(C(C)C)C(C)C)[C@H]2C=C2CCN(S(=O)(=O)c3ccc(C)cc3)C[C@H]21` the figure was -0.212; with `CO[C@H]1O[C@H](CO)[C@@H](OC(=O)Nc2ccccc2-c2ccccc2)[C@H](OC(=O)Nc2ccc3c(c2)OCO3)[C@H]1OC(=O)Nc1ccc2c(c1)OCO2`, 1.86; with `COc1ccccc1CN1C(=O)c2ccccc2[C@@]2(Cc3ccccc3N(CC(F)(F)F)C2=O)[C@@H]1c1ccc(CO)cc1`, 0.17.
The result for `CN(C)C(=O)[C@@]1(Cc2ccccc2CN=[N+]=[N-])N=C(c2ccc(OCCCO)cc2)O[C@H]1c1ccccc1CN=[N+]=[N-]` reads 0.733; that for `COc1ccc(CCN2C(=O)[C@@]3(Cc4ccccc42)c2ccccc2C(=O)N(Cc2ccccc2OC)[C@H]3c2ccc(CO)cc2)cc1`, -0.585.
The result for `O=C1C2C=CC(C(O)c3ccc(Br)cc3)N(Nc3ccccc3F)C2C(=O)N1c1ccccc1` (stereo unspecified) reads -1.16; that for `C=CCC(OC(C)=O)[C@@H]1[C@@H](N(Cc2cccc3ccccc23)C(=O)Cc2ccc(OC)cc2)c2cc(OCCCO)ccc2N1C(=O)c1ccc2ccccc2n1` (stereo partly specified), -0.482.
Consider `COC(=O)C(CC#Cc1ccc2c(c1)[C@]1(C(=O)N2)[C@H](c2ccccc2OCCO)N2[C@H](c3ccccc3)[C@H](c3ccccc3)OC(=O)[C@H]2[C@@H]1C(=O)NC[C@H](O)c1ccccc1)C(=O)OC`, for which the z-score was 2.51.
The result for `COc1ccc([Si](C)(C)[C@H]2[C@H](CCO)O[C@@]3(C(=O)N(Cc4cccc(N5C(=O)COc6ccccc65)c4)c4ccccc43)[C@@H]2C)cc1` reads 1.5.
With `CCCCCCc1nc(C2CC2)cc2c1[Si](C(C)C)(C(C)C)OC2`, the z-score is 0.01.
The result for `C=CCNC(=O)[C@@H]1[C@H]2C(=O)O[C@H](c3ccccc3)[C@H](c3ccccc3)N2[C@H](c2ccc(O)cc2)[C@@]12C(=O)N(C(=O)OCCOC)c1ccc(C#CC3(O)CCCCCC3)cc12` reads -0.857.
In the case of `CC(CO)N1C(=O)[C@@H]2[C@H]3C(=O)OCC=C[C@H]3OC23C=CCN(Cc2ccccc2)C(=O)[C@@H]13` (stereo partly specified), the z-score is -0.163.
For the compound `[N-]=[N+]=NCc1ccccc1C[C@@]1(C(=O)NCc2ccccc2)N=C(c2ccc(OCCCO)cc2)O[C@@H]1c1ccccc1N=[N+]=[N-]`, the z-score is -1.38.
The result for `C=CCN1Cc2ccccc2[C@H]2OC(c3ccc(OCCCO)cc3)=N[C@@]2(CC=C)C1=O` reads -3.05.
With `Cc1cc(C)cc(N2C(=O)CSC2c2cccc([N+](=O)[O-])c2)c1` (stereo unspecified) the figure was 0.0032; with `CCOc1cc(C(O)C2C=CC3C(=O)N(C)C(=O)C3N2Nc2ccccc2)ccc1O` (stereo unspecified), 0.921; with `[N-]=[N+]=Nc1ccccc1C[C@]1(C(N)=O)N=C(c2ccc(OCCCO)cc2)O[C@H]1c1ccccc1N=[N+]=[N-]`, -0.376.
With `NC(=O)NCC#Cc1ccc2c(c1)[C@]1(C(=O)N2)[C@H](C(=O)O)[C@H]2C(=O)O[C@H](c3ccccc3)[C@H](c3ccccc3)N2[C@@H]1c1ccc(OCCO)cc1` the figure was 0.33; with `CCCCCCc1nc(C2CC2)cc2c1[Si](C(C)C)(C(C)C)O[C@H]2c1ccccc1`, -0.746.
On to `COc1cc2c(cc1OC)CN(C(=O)[C@@H]1[C@H]3C(=O)O[C@H](c4ccccc4)[C@H](c4ccccc4)N3[C@H](c3ccc(OCCO)cc3)[C@@]13C(=O)Nc1ccc(C#CC4(O)CCCCCC4)cc13)CC2`, for which the z-score is 0.972.
In the case of `O=C1C[C@@](C(=O)NCCN2CCOCC2)(c2ccc([N+](=O)[O-])cc2)[C@@H](c2ccc(CO)cc2I)N1C1CCCCC1`, the z-score was -1.9.
As to `COC(=O)[C@@]1(Cc2ccc(F)cc2)[C@H]2c3cc(C(=O)N4CCCC4)n(CCc4ccc(O)c(O)c4)c3C[C@H]2CN1C(=O)c1ccccc1`, the z-score is 1.34.
The result for `CC(C)N1C(=O)C[C@@](C(=O)NCCCN(C)C)(c2ccc([N+](=O)[O-])cc2)[C@H]1c1ccc(CO)cc1` reads -0.768; that for `COC(=O)C1=CC(CCCO)=CC(C2CC2)N(C)C=C1C(=O)OC` (stereo unspecified), -1.81; that for `COC(=O)c1c(CC[C@@H](CO)NC(=O)N2CCC[C@H]2Cn2cc(Cc3ccccc3)nn2)oc(C(C)=O)c1C(=O)OC`, 0.102.
The result for `O=C(N1CCCCC1)[C@@]1(CCS(=O)(=O)c2ccccc2)COC(c2ccc(OCCCO)cc2)=N1` reads -0.612.
Regarding `CC1=C[C@@]2(CO)C(=O)[C@]3(CO3)[C@@H]1[C@H]1[C@]2(C)C=C(CO)C(=O)[C@]12CO2`, the z-score is -1.32.
With `CCCNC(=O)[C@@]1(c2ccc([N+](=O)[O-])cc2)CC(=O)N(C2CCCCC2)[C@@H]1c1ccc(CO)cc1` the figure was 1.3; with `NC(=O)NCC#Cc1ccc2c(c1)[C@]1(C(=O)N2)[C@H](C(=O)NC[C@H](O)c2ccccc2)[C@H]2C(=O)O[C@H](c3ccccc3)[C@H](c3ccccc3)N2[C@@H]1c1ccc(OCCO)cc1`, 2.75.
With `O=C1NC(=O)C2C1C=CC(C(O)CCc1ccccc1)N2Nc1ccc(Cl)cc1Cl` (stereo unspecified) the figure was -0.455; with `CCCCC=C[C@@H](NC(=O)c1ccc(-c2ccccc2)cc1)c1ccccc1`, 0.603; with `COc1ccc([Si](C)(C)[C@@H]2[C@@H](CC(=O)N(CCO)Cc3ccccc3)O[C@]3(C(=O)N(Cc4cccc(N5CCOC5=O)c4)c4ccccc43)[C@H]2C)cc1`, -0.757.
With `CC(C)N1CC=CC23O[C@@H]4C=CCOC(=O)[C@@H]4[C@H]2C(=O)N(CCCO)[C@@H]3C1=O` (stereo partly specified), the z-score is -1.46.
As to `C=CCNC(=O)[C@H]1[C@@H]2C(=O)O[C@@H](c3ccccc3)[C@@H](c3ccccc3)N2[C@@H](c2ccc(O)cc2)[C@]12C(=O)N(C(=O)OCCOC)c1ccccc12`, the z-score was 0.734.
The result for `O=C1OCC=C[C@H]2OC34C=CCN(c5ccc(Cl)cc5)C(=O)[C@H]3N(CCO)C(=O)[C@@H]4[C@@H]12` (stereo partly specified) reads -0.23.
